# Assay results published in ChEMBL document CHEMBL3988442, “University of Dundee, Small-Polar-MMV Screening Library” (2021).
# About 13,000 (27%) of roughly 48,000 compounds showed an effect of 50% or more. Some of the results follow.
# Tested on: Wolbachia pipientis
# Assay: Anti-Wolbachia Cell-Based Screen
# Format: functional
# Design: scale not given: in the data most compounds retested in dose-response had high values
# Settings: 5 µM
row,SMILES,Percent Effect
1,O=C(C1CCC1)N1CCC2(CCCN2CC2CC2)CC1.O=C(O)C(F)(F)F,90.77%
2,CC1CN(C(=O)Nc2ccc(Cl)c(C(=O)NC3CC3)c2)CC(C)(C)O1 (centres undefined),-20.36%
3,CCn1ccnc1CN(C)Cc1nc(Cc2ccccc2F)no1,-2.902%
4,O=C(CSCCN1CCOCC1)N1CCCCCC1,88.11%
5,CC(=O)N1CCN([C@@H]2CCC[C@@H](N(C)C(=O)C3CC3)[C@H]2O)CC1,98.54%
6,Cc1nc(-c2ccc(CC(=O)N3CCN(C(=O)C(C)C)CC3)cc2)cs1,-9.711%
7,O=C(c1ccc[nH]1)N1CCCC(c2cc(C(F)(F)F)[nH]n2)C1 (centres undefined),-9.471%
8,CC(C)[C@H](NC(=O)NC1CCS(=O)(=O)C1)C(=O)NCc1ccccc1Cl (some centres undefined),-0.7444%
9,Cc1ccc(S(=O)(=O)N2CCC(c3n[nH]cc3C(=O)N(C)C)CC2)cc1,124.5%
10,O=C(C1CC1)N1CCN2C[C@@H](CO)[C@H](c3ccccc3)[C@H]2C1,89.49%
11,CC(C)SCc1cccc(NC2CCN(C)C2=O)c1 (centres undefined),-2.094%
12,CCC(=O)N1CSCC1C(=O)Nc1ccccc1-c1cccs1 (centres undefined),-5.499%
13,CC(C)c1cc(NCC(O)c2ccncc2)n2nccc2n1 (centres undefined),-8.35%
14,CNC(=O)c1n[nH]c2c1C(c1cccc3nsnc13)CC(=O)N2 (centres undefined),1.687%
15,CCc1noc(CS(=O)(=O)c2cccc(OC)c2)n1,-12.89%
16,c1ccc(CCCN2CC[C@H](c3nnc(-c4cccnc4)o3)C2)cc1,5.165%
17,CC(O)(CNC(=O)c1cccnc1-n1cccn1)c1ccsc1 (centres undefined),107.4%
18,O=C(NCC(O)c1ccc(F)c(F)c1)c1ccccc1F (centres undefined),-40.57%
19,CC(C)c1ocnc1C(=O)N1CCCC(c2ccn[nH]2)C1 (centres undefined),-7.734%
20,Cc1csc(N2CCCN(C(=O)c3cnns3)CC2)n1,3.916%
21,Cc1nsc(NC(=O)N2CCN(Cc3ccccc3F)C(=O)C2)n1,-10.42%
22,CC(C)C(=O)N1CCN(S(=O)(=O)C2CC2)CC2(CC(=O)N(C)C2)C1 (centres undefined),-3.068%
23,O=C(O)C(F)(F)F.O=C1CC[C@]2(CC[C@@H](NC3CCOCC3)CC2)N1Cc1ccccc1,-21.38%
24,COCCNC(=O)Cn1c(-c2cccc(F)c2)nc(C)c(CCO)c1=O,196.7%
25,CN(C)CCCN1CC2(CCN(C(=O)C3(C)CCCCO3)CC2)OC1=O (centres undefined),3.267%

row,SMILES,Percent Effect
1,O=C(O)C(F)(F)F.O=C(O)C(F)(F)F.O=C(O)C(F)(F)F.c1ccc(Cn2cc3c(n2)C(CNCc2ccco2)OCC3)nc1 (centres undefined),-0.4855%
2,O=C(NS(=O)(=O)c1cccc(C(F)(F)F)c1)c1cscn1,5.239%
3,CNC(=O)c1cccc(CCNc2ccccn2)c1,-20.45%
4,CS(=O)(=O)NC[C@]12COC[C@H]1CN(C(=O)C1CC=CC1)C2,99.92%
5,CC(C(=O)N1CCN(CCOc2ccccc2)CC1)n1cc(Cl)cn1 (centres undefined),9.787%
6,Cc1nc(C)n(CC2CCCCN2c2ncnc3ccsc23)n1 (centres undefined),109.8%
7,CCc1nnsc1C(=O)N1CCCN(Cc2cnn(CC)c2)CC1,-1.096%
8,Cc1nnsc1C(=O)N1CCN(C(=O)C2CCC2)[C@@H]2CS(=O)(=O)C[C@@H]21,2.369%
9,c1cc(-c2nnc([C@H]3CCN(C4CCOCC4)C3)o2)ccn1,-3.579%
10,CCC(CC)c1cc(CNC(=O)N2CCN(CC)CC2)on1,1.8%
11,CN1C[C@H]2CCN(C(=O)NC3CCCC3)CC[C@H]2S1(=O)=O,24.31%
12,CCOC(C)C(=O)Nc1cc(S(=O)(=O)NC2CC2)ccc1F (centres undefined),0.6608%
13,O=C(NCCSC1CCCC1)c1cnccn1,5.351%
14,CC[C@H]1CN(C(=O)C(C)(C)C)CC[C@H]1CC(=O)O,0.9693%
15,CNC(=O)c1cc2c(nc1NCC(C)C)CCN(c1ncccn1)CC2.O=C(O)C(F)(F)F,-3.442%
16,CN1CCC(N(Cc2ccco2)S(=O)(=O)c2ccc(Br)cc2Cl)CC1,36.62%
17,COCCN1CC(=O)c2sc(NCc3ccccc3)nc2C1,105.3%
18,CCC(O)CN1CCN(C(=O)C2(c3ccc(C)c(OC)c3)CC2)CC1 (centres undefined),-7.505%
19,Cc1ccc(S(=O)(=O)NC[C@H]2OC[C@@H](NCc3ccccn3)[C@@H]2O)cc1,0.9418%
20,c1cc(C2CCN(c3cnccn3)CC2)ccn1,108.9%
21,COCC1CN(c2ccc(C)nn2)Cc2cnn(CC3CCOCC3)c21.O=C(O)C(F)(F)F.O=C(O)C(F)(F)F (centres undefined),113.1%
22,COCC(=O)N1CCCCC1c1nc(C)c2c(n1)N(C1CC1)C(=O)CC2 (centres undefined),63.67%
23,CN(C)CCn1c(=O)n(C)c(=O)c2ccccc21.Cl,110%
24,Cc1cc(C2CCCN(CCCS(=O)(=O)c3ccccc3)C2)n[nH]1 (centres undefined),-3.796%
